Test results taken from PubChem BioAssay AID463212 (Sanford-Burnham Center for Chemical Genomics, 2010).
Among all 330,000 compounds or so, about 4,400 (1.3%) were called active. The list comes from a sample in which actives are over-represented; it also holds similar structures and randomly drawn compounds. Unmarked numbers belong to inactive results.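 How the source made its calls: active means growth inhibition of the mutant yeast at or above 50%; inactive means the rest.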

Assay: growth inhibition of tim23-1 ts yeast – luminescence, uHTS, primary screen (AID 463212);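 further: temperature-sensitive mutant grown at 25 °C; plate controls were DMSO-treated mutant yeast for no effect and medium wells lacking yeast for full effect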
Conditions: S. cerevisiae tim23-1 growth, BacTiter-Glo luminescence, 24 h; at 20 µM; hits give high values

Compound	inhibition
Cc1nnc(NC(=O)CSc2nc(C3CCCCC3)nc3ccccc23)s1	-0.646%
Cc1cccc(CS(=O)(=O)c2ncc(Cl)c(C(=O)Nc3ccc(F)cc3)n2)c1	39.1%
COc1ccccc1-c1n[nH]c2c1[C@H](C)CC[C@H]2C(C)C	53% (active)
Cc1cccc(/C=N/NC(=O)CNc2cccc3ccccc23)n1	17.8%
COc1cc(OC)c(C(=S)N2CCCC2)cc1OC	11.7%
Cc1c(C)c2ccc(OCC(=O)N3CCN(c4cccc(Cl)c4)CC3)cc2oc1=O	-6.57%
COc1ccccc1C1=CC(=O)C[C@H](c2ccc(F)cc2)C1	35.3%
Cc1ccc2nc(SCC(=O)N3CC(C)OC(C)C3)nc(=O)n2c1 (configuration not stated)	10.2%
Cc1cc2ncn(CCCCOc3ccccc3)c2cc1C	51.5% (active)
O=C(N[C@H]1C/C=C\C(c2cccc(F)c2)N(Cc2ccccc2)C(=O)C1)OCC1c2ccccc2-c2ccccc21 (some centres not stated)	59.7% (active)
CC(C)c1cc(C(=O)N/N=C/C(Br)=C/c2ccccc2)n[nH]1	34.3%
O=C1CSC(=S)N1c1ccc(O)cc1	11.4%
CSCCC(NC(=O)COc1ccccc1)C(=O)N(C)CC(=O)Nc1ccc(C)cc1 (configuration not stated)	8.43%
Cc1nn(Cc2ccc(Cl)c(Cl)c2)c(C)c1NC(=O)c1cc(C2CC2)on1	56.6% (active)
N#Cc1ccccc1S(=O)(=O)N1CCN(Cc2c(O)ccc3ccccc23)CC1	21.3%
COc1ccc(CCNC(=O)C2CCCN(Cc3nc(-c4cccc(Cl)c4)oc3C)C2)cc1OC (configuration not stated)	7.77%
Cc1cccc(NC(=S)NC23CN4CN(CN(C4)C2)C3)c1	1.34%
NS(=O)(=O)c1ccc(CCNS(=O)(=O)c2cccc3cccnc23)cc1	11.4%
CCOc1ccc(C(CC(=O)O)NC(=O)Cc2ccccc2)cc1OC (configuration not stated)	-3.51%
N/C(=N\OC(=O)c1cc(-c2ccccc2)nc2ccccc12)c1ccncc1	79.2% (active)
Cc1[nH]c2ccccc2c1/C=C(/C#N)C(=O)NC(C)C	10.2%
O=C(CCS(=O)(=O)Cc1ccccc1F)NCCCN1CCCCC1	-8.7%
O=C(COC(=O)c1ccccc1)c1ccc2c(c1)OCCO2	16.5%
COc1cc(/C=C(\C#N)c2nc3ccccc3[nH]2)ccc1O	56.4% (active)
Cc1ccc(NN=C2C(=O)OC(C)(C)OC2=O)c(C)c1	-2.58%

Compound	inhibition
Cc1ccccc1OCC(=O)Nc1ccc2c(c1)ncn2C	20%
COC(=O)[C@]1(C)N[C@H](c2ccc(-c3ccc(Cl)c(Cl)c3)cc2)[C@@H]2C(=O)N(C)C(=O)[C@@H]21	30.7%
C=CCNC(=S)N1CCc2[nH]c3ccccc3c2C1	-8.13%
O=C(CO/N=C/c1ccc(OC(F)F)cc1)NCc1ccc(F)cc1	8.87%
Cc1ccc(C2=C/C(=C\c3cccnc3)C(=O)O2)cc1	33.4%
CC1CCN(C(=S)c2ccc(-c3ccc(Cl)cc3Cl)o2)CC1	17.6%
CC(C)c1ccc(NC(=S)NC2CC3C=CC2C3)cc1 (configuration not stated)	50.9% (active)
CC(C)(C)NC(=O)CN1CCC(NC(=O)C23CC4CC(CC(C4)C2)C3)CC1	18%
Cc1cc(C(=O)COc2ccccc2Cl)c(C)n1C1CC1	38.7%
COC(=O)c1sccc1NC(=S)Nc1ccc(C)cc1	22.6%
N/C(Cc1ccc([N+](=O)[O-])cc1)=N\OC(=O)C1CCCCC1	58.8% (active)
Cc1noc(C)c1-c1ccc2ncnc(NC(C)c3ccco3)c2c1 (configuration not stated)	5.06%
COc1cc(NC(=O)c2cccs2)ccc1NC(=O)c1ccccc1Cl	55.3% (active)
CCOC(=O)c1ccc(NC(=O)c2cccnc2)cc1	13.2%
COc1ccc2c(c1)cc1n2CCN=C1NN	45.5%
Clc1ccc(-c2nnc(-c3ccccc3)nc2N2CCSCC2)cc1	45.4%
COc1cccc(N(CC(=O)NC2CCCCCC2)S(=O)(=O)c2ccccc2)c1	11.3%
CCOC(=O)N1CCN(C(=O)c2cn(C)c3ccc(S(=O)(=O)N(CC)CC)cc3c2=O)CC1	2.29%
CC(=O)Nc1ccc(S(=O)(=O)NC2(C(F)(F)F)C(=O)Nc3c2c(=O)[nH]c(=O)n3Cc2ccccc2)cc1 (configuration not stated)	3.06%
O=C(OCc1cc2ccccc2[nH]c1=O)c1cccnc1	-4.57%
O=C1N[C@@H](Cc2ccccc2)C(=O)N2[C@H]1C[C@]1(Br)c3ccccc3N(S(=O)(=O)c3ccccc3)[C@H]21	5.8%
O=C(COc1ccc([N+](=O)[O-])cc1Cl)Nn1cnnc1	6.97%
COc1cc(C2CC(=O)Oc3cc(OC)c(OC)c(OC)c32)cc(OC)c1OC (configuration not stated)	27.3%
COc1ccc(NC(=O)CSc2nc(NS(=O)(=O)c3ccc(C)cc3)cc(=O)[nH]2)cc1	2.94%
Cc1cccc(-c2nnc(SCC(=O)O)n2Cc2ccccc2)c1	1.27%

Compound	inhibition
O=C(Nc1ccc(S(=O)(=O)Nc2ccccn2)cc1)c1ccccc1	-13.7%
CC1(C)C2CCC1(C)C(OC(=O)CCn1ccnc1)C2 (configuration not stated)	13.1%
Cc1ccnc(NC(=O)CCC(=O)N(CC(=O)NCCc2ccccc2)Cc2cccs2)c1	6.97%
COc1ccc(C2/C(=C(/O)c3ccccc3)C(=O)C(=O)N2C)c(OC)c1 (configuration not stated)	12%
N/C(=N\OC(=O)CCCC(=O)O)c1ncc(C(F)(F)F)cc1Cl	9.72%
c1ccc(-c2nnc(N3CCOCC3)c3ccccc23)cc1	-18.2%
COc1ccc(C(C[N+](=O)[O-])n2nc(C)cc2C)cc1 (configuration not stated)	84.7% (active)
CN=C(c1ccccc1)c1c(C)cccc1C	3.2%
Cc1cc(N)n2nc(-c3ccc(C(C)(C)C)cc3)cc2n1	72.3% (active)
O=C(Nc1cccc(F)c1)NC1CCCCCCC1	50.3% (active)
O=C(NC(=S)Nc1cccc2c(O)cccc12)c1cccc(Br)c1	68.6% (active)
S=C(NCCCc1ccccc1)Nc1ccc(Br)cc1	62.8% (active)
O=C(/C=C/c1ccccc1)c1ccccc1O	55.8% (active)
CCn1c(SCc2cccc(C(=O)O)c2)nnc1-c1ccc(Cl)cc1	10.3%
CSc1ccccc1OCc1cc(C(=O)N2C[C@H]3CC[C@H]2C3)no1	18.7%
COc1ccc(Oc2coc3cc(OC(=O)c4cncc(Br)c4)ccc3c2=O)cc1	-12.3%
O=C(CNC(=O)OCc1ccccc1)Oc1cc2oc(=O)cc(-c3ccccc3)c2cc1Cl	54.3% (active)
CCc1nnc(NS(=O)(=O)c2ccc(NC(=S)NC(=O)c3cccs3)cc2)s1	18.7%
CCOC(=O)C1=C(CSc2nccn2C)NC(=O)NC1c1ccc(OC)cc1 (configuration not stated)	7.63%
CC1CCN(C(=S)c2cccc([N+](=O)[O-])c2)CC1	21.4%
COc1ccc(Oc2cn[nH]c2-c2ccc(OC)cc2O)cc1	66.3% (active)
CC1CCC(NC(=O)C2c3ccccc3C(=O)N2Cc2ccc3c(c2)OCO3)CC1 (configuration not stated)	9.09%
COC(=O)c1ccc(-c2c(-c3ccccc3)ncc3cc(OC)c(OC)cc23)cc1	18.9%
CCOC(=O)NC(=O)/C(C#N)=C\c1ccccc1	4.67%
Clc1cccc(-c2nc(NCC3CCCO3)c3ccccc3n2)c1 (configuration not stated)	28.9%

Compound	inhibition
O=C(Nc1cc(S(=O)(=O)N2CCOCC2)ccc1N1CCOCC1)c1c(F)cccc1Cl	14.4%
CC(=O)C1=C(C)NC(=O)NC1c1ccc2c(c1)OCO2 (configuration not stated)	0.126%
CC1Sc2ccc(C(=O)NCc3ccccc3Cl)cc2NC1=O (configuration not stated)	9.69%
Cc1ccc(CNC(=O)c2cccnc2Cl)cc1	-14.6%
CC(C)CNC(=O)CC(c1ccccc1)c1c(O)ccc2ccccc12 (configuration not stated)	11.2%
CCOC(=O)C1=C(C)N=c2s/c(=C\C(=O)OC)c(=O)n2C1c1ccc(OC)cc1 (configuration not stated)	52.3% (active)
C(=N\Nc1ccc2ccccc2n1)/c1ccc2c(c1)OCO2	18.7%
CCOc1ccccc1C1NC(=O)NC(C)=C1C(=O)OCc1ccco1 (configuration not stated)	16%
O=C(CSc1ncn[nH]1)NCc1ccc2c(c1)OCO2	-3.54%
COc1cccc(NC(=O)CN(C)C(=O)CSCc2nc3scc(-c4cccs4)c3c(=O)[nH]2)c1	4.94%
COc1ccc(C(=O)O)cc1S(=O)(=O)NCc1cccnc1	-0.937%
COc1ccc(-c2nn(-c3ccccc3)cc2/C=N/Nc2ccccn2)cc1OC	45.7%
CCCc1nnc(SCC(=O)N2C(C)CCCC2C)n1CC (configuration not stated)	1.57%
Cc1ccc(C(=O)OC2=CC(=O)CC(C)(C)C2)cc1	52.8% (active)
CCCc1[nH]nc2c1C(c1ccc(OC)c(Cn3nc(C)c(Br)c3C)c1)C(C#N)=C(N)O2 (configuration not stated)	0.046%
Cc1ccccc1C1=N/C(=C/c2cccnc2)C(=O)O1	51.8% (active)
O=C(Cc1ccccc1)N1N=C(c2ccncc2)CC1(O)C(F)(F)F (configuration not stated)	9.71%
NC(=NC(=O)c1ccccc1)C1=C(O)CCC1=O	15.3%
O=C1COc2ccc(S(=O)(=O)NCCc3ccc(Cl)cc3)cc2N1	8.79%
Cc1ccc(Oc2cnn(-c3ccccc3)c(=O)c2Br)cc1	55.2% (active)
O=C1N=C(N2CCCC2)S/C1=C\c1cccc(Br)c1	27.3%
O=S(=O)(NCCCc1ccccc1)c1ccc(Br)cc1	33.6%
